Laboratory results reported in PMC5540273 (PLoS ONE, 2017).

System: T1, LOK
T1 construct: gene STK10
Conditions: concentration: 1 μM, replicates: in singlicate; n = 1
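Note: KINOMEscan kinase panel screen.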

| Structure (SMILES) | %Inh |
| --- | --- |
| COc1cc(Nc2nccc(-c3c(-c4cccc(NC(=O)c5c(F)cccc5F)c4)nn4ncccc34)n2)cc(OC)c1OC [GSK327238] | 99.3% |
| CC(=O)Nc1nc2cnc(Nc3cc(NC(=O)c4cccc(C5(C#N)CC5)c4Cl)ccc3C)nc2s1 | 54% |
| Cc1ccc(C(=O)Nc2ccc(Nc3ccnc4cc(-c5nccs5)ccc34)cc2O)cc1.Cl [GW494702] | 68% |
| Nc1ncc(-c2cccnc2)c2scc(-c3ccc4c(c3)CCN4C(=O)Cc3ccccc3)c12 [GSK683281] | 75% |

System: LRRK2
Conditions: concentration: 1 μM, replicates: in singlicate; n = 1

| Structure (SMILES) | %Inh |
| --- | --- |
| COc1ccc(Nc2nccc(N3CCC(NC(=O)Nc4cccc(OC)c4)C3)n2)cc1 (centres unmarked) [GSK1379742] | 14% |
| Cc1ccc(C)c(NC(=O)NC2CCN(c3ccnc(Nc4ccc(F)cc4)n3)C2)c1 (centres unmarked) [GSK1379720] | 0% |
| c1ccc(-c2n[nH]cc2Nc2ccnc3ccccc23)nc1 [GW694077] | 78% |
| COc1cc(Nc2nccc(N3CCC(NC(=O)Nc4cccc(C(C)=O)c4)C3)n2)cc(OC)c1OC (centres unmarked) [GSK1379753] | 0% |
| O=C(Nc1cccc(-c2nn3ncccc3c2-c2ccnc(Nc3ccccc3)n2)c1)c1c(F)cccc1F [GSK198271] | 0% |
| c1ccc(-c2cnc3nccnn23)cc1 [AH20685] | 5% |
| Cl.c1ccc(-c2ccc3c(Nc4ccc5[nH]ncc5c4)ccnc3c2)nc1 [GW440137] | 0% |
| Fc1ccc(-c2ncn(C3CCNCC3)c2-c2ccnc(Oc3ccc(-c4ccccc4)cc3)n2)cc1 [SB-245391] | 0% |
| Clc1ccc(-c2nn3ncccc3c2-c2ccnc(Nc3ccc4c(c3)OCCO4)n2)cc1 [GW829116] | 0% |
| Cc1ccc(F)c(C(=O)Nc2cccc(-c3nn4ccccc4c3-c3ccnc(Nc4cccc(F)c4)n3)c2)c1F [GSK361061] | 6% |
| CNC(=O)c1ccccc1Nc1nc(Nc2ccc(N3CCOCC3)cc2)ncc1Cl.Cl [GSK1576028] | 92.7% |
| Cc1cccc(Nc2nc(N[C@H]3CCNC3)ncc2C(N)=O)c1.Cl [GSK2197149] | 56% |
| CCn1c(-c2nonc2N)nc2c(C#CC(C)(C)O)nc(OC[C@H](N)c3ccccc3)cc21 [GSK943949] | 14% |
| COc1cc(Nc2ncc3c(C)nc(-c4cc5ccccc5[nH]4)n3n2)cc(OC)c1OC [GW869516] | 0% |
| Cl.NC(=O)c1cccc(Nc2nccc(Nc3ccc(Oc4c(Cl)cccc4Cl)c(Cl)c3)n2)c1 [GW659009] | 17% |
| Cl.c1ccc(-c2ccc3c(Nc4ccc5[nH]ccc5c4)ccnc3c2)nc1 [GW440138] | 0% |
| CN1CCN(CCCNc2nccc(-c3c(-c4ccc(F)cc4)nn4cc(C(F)(F)F)ccc34)n2)CC1 [GW621581] | 69% |
| O=C(Nc1n[nH]c2cc(-c3ccoc3)ccc12)C1CC1 [SB-738481] | 0% |
| COc1cccc(C2=C(Nc3ccc(Cl)c(C(=O)O)c3)C(=O)NC2=O)c1 [SB-390769] | 0% |

| Structure (SMILES) | %Inh |
| --- | --- |
| COc1cccc(-c2ccc3c(NC(=O)C4CC4)n[nH]c3n2)c1 [SB-710903] | 0% |
| COc1cccc(NC(=O)NC2CCN(c3ccnc(Nc4cc(OC)c(OC)c(OC)c4)n3)C2)c1 (centres unmarked) [GSK1379763] | 0% |
| CN(C)S(=O)(=O)c1cc(-c2ccc3nccc(-c4cccc(S(N)(=O)=O)c4)c3c2)cnc1N [GSK1669921] | 27% |
| Cn1cc(-c2ccc3c(c2)CCN3C(=O)Cc2cccc(F)c2)c2c(N)ncnc21 [GSK2603358] | 0% |
| COc1ccc(CNC(=O)NC2CCN(c3ccnc(Nc4ccc(F)cc4)n3)CC2)cc1 [GSK1379788] | 0% |
| O=C(Nc1cccc(-c2nn3ccccc3c2-c2ccnc(Nc3cccc(F)c3)n2)c1)c1c(F)ccc(F)c1Cl [GSK357952] | 32% |
| Cl.Cl.NCC(NCc1ccc(-c2ccnc3[nH]ccc23)s1)c1ccccc1 (centres unmarked) [GSK1321565] | 10% |
| CCc1ccc(-c2ccc3c(c2)-c2c(cnn2C)S(=O)(=O)N3C)cc1 | 1% |
| O=C(O)C(F)(F)F.O=C(O)C(F)(F)F.O=c1[nH]ccc2nc(N[C@@H]3CCCNC3)nc(Nc3ccc(S(=O)(=O)N4CCOCC4)cc3)c12 [GSK2177277] | 88% |
| Cc1occc1-c1ncc(OC[C@@H](N)Cc2c[nH]c3ccccc23)cc1-c1ccc2[nH]nc(C)c2c1.O=C(O)C(F)(F)F [GSK682037] | 23% |
| COCCOCCOc1cc2ncc3c4ccc(C#N)cc4[nH]c3c2cc1OC | 95.4% |
| CN(C)Cc1ccc(-c2ccc3c(Nc4ccc(Oc5ccccn5)cc4)ccnc3c2)o1 [GW567148] | 48% |
| Cc1ccc(C(=O)N2CC[C@@H](O)C2)cc1-n1c(C)cc(OCc2ccc(F)cc2F)c(Br)c1=O | 0% |
| Cn1cc(-c2[nH]c3cc(NC(=O)[C@H](N)C4CCCCC4)cc4c3c2C=NNC4=O)cn1 | 56% |
| COc1cc(Nc2nccc(-c3c(-c4cccc(NC(=O)c5c(F)cccc5F)c4)nn4ncccc34)n2)cc(OC)c1OC [GSK327238] | 0% |
| CC(=O)Nc1nc2cnc(Nc3cc(NC(=O)c4cccc(C5(C#N)CC5)c4Cl)ccc3C)nc2s1 | 0% |
| Cc1ccc(C(=O)Nc2ccc(Nc3ccnc4cc(-c5nccs5)ccc34)cc2O)cc1.Cl [GW494702] | 0% |
| Nc1ncc(-c2cccnc2)c2scc(-c3ccc4c(c3)CCN4C(=O)Cc3ccccc3)c12 [GSK683281] | 0% |
